Test results taken from the supplement of paper PMC8728848.
Shown is part of a subset that was picked to be rich in the strongest signals.

Tests used:
Experiment in all cases: glycan array binding signal (z-score within array); higher = stronger binding
Conditions in all cases: glycan notation: IUPAC condensed, linker removed
[1] = target: Fuc(a1-2)Gal(b1-3)GalNAc(b1-3)Gal
Method in brief: (§1)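 Columns mapping to the same glycan were averaged after glycan names were converted to IUPAC-condensed notation. The data come from 3228 arrays in the Consortium for Functional Glycomics database, limited to those with an available protein sequence. Binding is reported as a within-array Z-score averaged across arrays of one protein sequence and across linkers.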

[2] = target: Fuc(a1-2)Gal(b1-4)[Fuc(a1-3)]GlcNAc(b1-2)Man(a1-3)[Fuc(a1-2)Gal(b1-4)[Fuc(a1-3)]GlcNAc(b1-2)Man(a1-6)]Man(b1-4)GlcNAc(b1-4)GlcNAc
Method in brief: as §1

[3] = target: Fuc(a1-3)[Gal3S(b1-4)]Glc6S
Method in brief: as §1

[4] = target: Gal(a1-3)Gal(b1-4)Glc
Method in brief: as §1

[5] = target: Gal(a1-3)GalNAc
Method in brief: as §1

[6] = target: Gal(b1-3)GalNAc
Method in brief: as §1

[7] = target: Gal(b1-3)[Fuc(a1-4)]GlcNAc(b1-2)Man(a1-3)[Gal(b1-3)[Fuc(a1-4)]GlcNAc(b1-2)Man(a1-6)]Man(b1-4)GlcNAc(b1-4)GlcNAc
Method in brief: as §1

[8] = target: Gal(b1-4)GlcNAc(b1-3)Gal(b1-4)GlcNAc(b1-3)Gal(b1-4)GlcNAc
Method in brief: as §1

[9] = target: Gal3S(b1-4)[Fuc(a1-3)]Glc
Method in brief: as §1

[10] = target: GalNAc(a1-3)GalNAc
Method in brief: as §1

[11] = target: GalNAc(b1-3)GalNAc
Method in brief: as §1

[12] = target: GalNAc(b1-4)GlcNAc(b1-2)Man(a1-3)[GalNAc(b1-4)GlcNAc(b1-2)Man(a1-6)]Man(b1-4)GlcNAc(b1-4)GlcNAc
Method in brief: as §1

[13] = target: GlcA(b1-3)GlcNAc
Method in brief: as §1

[14] = target: GlcNAc(a1-3)Gal(b1-4)GlcNAc
Method in brief: as §1

[15] = target: GlcNAc(a1-4)Gal(b1-3)GlcNAc
Method in brief: as §1

[16] = target: GlcNAc(b1-2)Gal(b1-3)GalNAc
Method in brief: as §1

[17] = target: GlcNAc(b1-3)Gal(b1-3)GalNAc
Method in brief: as §1

[18] = target: GlcNAc(b1-3)[GlcNAc(b1-4)][GlcNAc(b1-6)]GlcNAc
Method in brief: as §1

[19] = target: Man(a1-2)Man(a1-3)[Man(a1-6)]Man(a1-6)[Man(a1-2)Man(a1-3)]Man(b1-4)GlcNAc(b1-4)GlcNAc
Method in brief: as §1

[20] = target: Neu5Ac(a2-3)Gal
Method in brief: as §1

[21] = target: Neu5Ac(a2-3)Gal(b1-3)[Neu5Ac(a2-6)]GalNAc
Method in brief: as §1

[22] = target: Neu5Ac(a2-3)Gal(b1-4)GlcNAc(b1-3)Gal(b1-4)[Fuc(a1-3)]GlcNAc
Method in brief: as §1

[23] = target: Neu5Ac(a2-3)Gal(b1-4)[Fuc(a1-3)]GlcNAc(b1-6)[Gal(b1-3)]GalNAc
Method in brief: as §1

[24] = target: Neu5Ac(a2-3)[GalNAc(b1-4)]Gal(b1-4)GlcNAc
Method in brief: as §1

[25] = target: Neu5Ac(a2-8)Neu5Ac(a2-8)Neu5Ac(a2-3)[GalNAc(b1-4)]Gal(b1-4)Glc
Method in brief: as §1

[26] = target: Neu5Gc(a2-6)GalNAc
Method in brief: as §1

[27] = target: Fuc(a1-2)Gal(b1-4)GlcNAc
Method in brief: as §1

[28] = target: Fuc(a1-2)Gal(b1-4)[Fuc(a1-3)]GlcNAc
Method in brief: as §1

[29] = target: Fuc(a1-2)Gal(b1-4)[Fuc(a1-3)]GlcNAc(b1-3)Gal(b1-4)[Fuc(a1-3)]GlcNAc(b1-3)Gal(b1-4)[Fuc(a1-3)]GlcNAc
Method in brief: as §1

[30] = target: Fuc(a1-2)[GalNAc(a1-3)]Gal(b1-4)[Fuc(a1-3)]GlcNAc
Method in brief: as §1

[31] = target: Gal(b1-3)GalNAc(b1-4)Gal(b1-4)Glc
Method in brief: as §1

[32] = target: Gal(b1-3)GlcNAc(b1-3)Gal(b1-3)GlcNAc
Method in brief: as §1

[33] = target: Gal(b1-4)GlcNAc(b1-2)Man(a1-3)Man(b1-4)GlcNAc(b1-4)GlcNAc
Method in brief: as §1

[34] = target: Gal(b1-4)GlcNAc(b1-2)Man(a1-3)[Gal(b1-4)GlcNAc(b1-2)Man(a1-6)]Man(b1-4)GlcNAc(b1-4)GlcNAc
Method in brief: as §1

[35] = target: Gal(b1-4)GlcNAc(b1-6)GalNAc
Method in brief: as §1

[36] = target: Gal3S(b1-4)GlcNAc
Method in brief: as §1

[37] = target: Gal3S(b1-4)GlcNAc6S
Method in brief: as §1

[38] = target: Gal6S(b1-4)GlcNAc6S
Method in brief: as §1

[39] = target: Glc(a1-4)Glc
Method in brief: as §1

[40] = target: GlcNAc(a1-4)Gal(b1-4)GalNAc
Method in brief: as §1

[41] = target: GlcNAc(a1-4)Gal(b1-4)GlcNAc(b1-3)Gal(b1-4)GlcNAc
Method in brief: as §1

[42] = target: GlcNAc(b1-2)Man(a1-3)[GlcNAc(b1-2)Man(a1-6)]Man(b1-4)GlcNAc(b1-4)[Fuc(a1-6)]GlcNAc
Method in brief: as §1

[43] = target: GlcNAc(b1-3)GalNAc
Method in brief: as §1

[44] = target: GlcNAc(b1-3)[GlcNAc(b1-6)]Gal(b1-4)GlcNAc
Method in brief: as §1

[45] = target: Kdn(a2-3)Gal(b1-3)GalNAc
Method in brief: as §1

[46] = target: Man(a1-2)Man(a1-6)[Man(a1-3)]Man(a1-6)[Man(a1-2)Man(a1-2)Man(a1-3)]Man(b1-4)GlcNAc(b1-4)GlcNAc
Method in brief: as §1

[47] = target: Neu5Ac(a2-3)Gal(b1-3)GlcNAc6S
Method in brief: as §1

[48] = target: Neu5Ac(a2-3)Gal(b1-4)GlcNAc(b1-6)[Neu5Ac(a2-3)Gal(b1-3)]GalNAc
Method in brief: as §1

[49] = target: Neu5Ac(a2-3)Gal(b1-4)GlcNAc6S
Method in brief: as §1

[50] = target: Neu5Ac(a2-3)Gal(b1-4)[Fuc(a1-3)]GlcNAc(b1-3)Gal(b1-4)GlcNAc
Method in brief: as §1

[51] = target: Neu5Gc(b2-6)Gal(b1-4)GlcNAc
Method in brief: as §1

B1: CTLX (Homo sapiens), Q6UXS0 (protein)
chain: SLCPLFWMEFKGHCYRFFPLNKTWAEADLYCSEFSVGRKSAKLASIHSWEENVFVYDLVNSCVPGIPADVWTGLHDHRQEGQFEWTDGSSYDYSYWDGSQPDDGVHADPEEEDCVQIWYRPTSALRSWNDNTCSRKFPFVCKIPSLTIH
- glycan array binding signal (z-score) [1]: 0.292
- glycan array binding signal (z-score) [2]: 3.01
- glycan array binding signal (z-score) [3]: 5.87
- glycan array binding signal (z-score) [4]: 1.11
- glycan array binding signal (z-score) [5]: -1.04
- glycan array binding signal (z-score) [6]: 0.235
- glycan array binding signal (z-score) [7]: 4.2
- glycan array binding signal (z-score) [8]: -0.836
- glycan array binding signal (z-score) [9]: -0.137
- glycan array binding signal (z-score) [10]: -0.619
- glycan array binding signal (z-score) [11]: -0.421
- glycan array binding signal (z-score) [12]: 0.305
- glycan array binding signal (z-score) [13]: 0.103
- glycan array binding signal (z-score) [14]: -0.363
- glycan array binding signal (z-score) [15]: 3.54
- glycan array binding signal (z-score) [16]: -0.988
- glycan array binding signal (z-score) [17]: 4.33
- glycan array binding signal (z-score) [18]: -0.646
- glycan array binding signal (z-score) [19]: -0.346
- glycan array binding signal (z-score) [20]: -0.528
- glycan array binding signal (z-score) [21]: 0.498
- glycan array binding signal (z-score) [22]: -0.47
- glycan array binding signal (z-score) [23]: 4
- glycan array binding signal (z-score) [24]: -0.041
- glycan array binding signal (z-score) [25]: -1.09
- glycan array binding signal (z-score) [26]: -0.736

B2: GALT1 615 (Arabidopsis thaliana), Q8L7F9 (protein)
chain: DPMRGSHHHHHHGMASMTGGQQMGRDLYDDDDKSRLQKPYITAAASVVVTPNTTLPMEWLRITLPDFMKEARNTQEAISGDDIAVVSGLFVEQNVSKEEREPLLTWNRLESLVDNAQSLVNGVDAIKEAGIVWESLVSAVEAKKLVDVNENQTRKGKEELCPQFLSKMNATEADGSSLKLQIPCGLTQGSSITVIGIPDGLVGSFRIDLTGQPLPGEPDPPIIVHYNVRLLGDKSTEDPVIVQNSWTASQDWGAEERCPKFDPDMNKKVDDLDECNKMVGGEINRTSSTSLQSNTSRGVPVAREASKHEKYFPFKQGFLSVATLRVGTEGMQMTVDGKHITSFAFRDTLEPWLVSEIRITGDFRLISILA
- glycan array binding signal (z-score) [1]: 8.63
- glycan array binding signal (z-score) [27]: -0.374
- glycan array binding signal (z-score) [28]: 4.77
- glycan array binding signal (z-score) [29]: 1.95
- glycan array binding signal (z-score) [30]: 1.82
- glycan array binding signal (z-score) [31]: -0.508
- glycan array binding signal (z-score) [32]: -0.271
- glycan array binding signal (z-score) [33]: -0.484
- glycan array binding signal (z-score) [34]: 0.081
- glycan array binding signal (z-score) [35]: -0.439
- glycan array binding signal (z-score) [36]: -0.208
- glycan array binding signal (z-score) [37]: -0.044
- glycan array binding signal (z-score) [38]: -0.309
- glycan array binding signal (z-score) [39]: 3.74
- glycan array binding signal (z-score) [40]: 8
- glycan array binding signal (z-score) [41]: -0.46
- glycan array binding signal (z-score) [42]: 6.45
- glycan array binding signal (z-score) [43]: -0.386
- glycan array binding signal (z-score) [44]: -0.348
- glycan array binding signal (z-score) [45]: -0.772
- glycan array binding signal (z-score) [46]: -0.415
- glycan array binding signal (z-score) [47]: -0.079
- glycan array binding signal (z-score) [48]: -0.225
- glycan array binding signal (z-score) [49]: -0.078
- glycan array binding signal (z-score) [50]: 0.904
- glycan array binding signal (z-score) [51]: -0.419
